High-throughput results as filed in PubChem.
RE007 growth inh – less growth of the S. pombe RE007 Vpr strain. S. pombe RE007 Vpr strain, BacTiter-Glo ATP luminescence, 24 h. Potency, µM (top dose mostly 92.2 µM), for the others: at the highest dose activity change, negative = less growth, most hits filed as inhibitors. 360,000 compounds, 0.21% hits; active = well fitted falling curve with a large enough effect; inconclusive = small, poorly fitted or top-dose-only effect; inactive = no such curve, though single readings can be large or run the other way; note: potency is the fitted concentration of half-maximal effect; % is set by controls: 0 for no effect and ±100 for the full control effect; nearly all actives have a fitted effect of over 50% in size
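Fission yeast strain RE007, carrying one chromosomally integrated HIV-1 vpr copy, was seeded at OD 0.01 in PMG+AL medium with 23 nL pinned compound. After 24 h at 30 °C and 99% humidity, viability was read by BacTiter-Glo luminescence.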
Tb PYK inh – blocks Trypanosoma brucei pyruvate kinase. Q57TT1. TbPYK enzyme, Kinase-Glo Plus ATP luminescence, 45 min. Potency, µM (top dose mostly 76.8 µM), inactives show at the top dose activity, negative = inhibition, hits mostly inhibitors. 410,000 compounds, 0.12% hits. AID 624173; note: potency is the fitted concentration of half-maximal effect; % is set by controls: 0 for no effect and ±100 for the full control effect; nearly all actives have a fitted effect of over 50% in size
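Activity of T. brucei pyruvate kinase was followed by Kinase-Glo Plus luminescence after the enzyme reacted 45 min at room temperature with 130 uM ADP (final) and substrate. Test compounds were added before ADP at multiple concentrations.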
Cycloheximide cs – counter-screen hit for Shiga toxin inhibitors, cycloheximide | max response, % | cell reporter, cycloheximide protein synthesis inhibition counterscreen | AID 2314 | 300,000 compounds, 12% hits; in the data active = max response mostly above about 13%, no sharp cut-off; inactive = mostly below about 14%; note: read at 38.3 µM for the half of the compounds with a filed dose; 0% is about no effect
Shiga toxin inh – Shiga toxin inhibition; Vero cells, Shiga toxin protein synthesis inhibition reporter; inhibition, % at 38.7 µM; 290,000 compounds, 9.2% hits; in the data active = inhibition mostly above about 28%, no sharp cut-off; inactive = mostly below about 43%; note: 0% is about no effect
FBPA Giardia inh – blocks Giardia fructose-bisphosphate aldolase activity | A8B2U2 | purified Giardia FBPA | Potency, µM (highest dose often 59.6 µM), for the others: top-dose activity, negative = inhibition, hits mostly inhibitors | 290,000 compounds, 0.71% hits | AID 2451; note: potency is the fitted concentration of half-maximal effect; % is set by controls: 0 for no effect and ±100 for the full control effect; nearly all actives have a fitted effect of over 55% in size
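Giardia FBPA (40 nM reagent) was preincubated 10 min at RT with compound (up to 57.5 uM final), then substrate plus GAPDH/TPI/NAD/arsenate coupling system with diaphorase/resazurin was added; resorufin fluorescence (525/598 nm) was read after 20 min.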
LmPK inhibitor – blocks Leishmania mexicana pyruvate kinase activity | purified LmPK, Kinase-Glo ATP luminescence, 1 h | Potency, µM (top dose mostly 57.5 µM), for inactives: top-dose activity change, negative = inhibition, most hits filed as inhibitors | Q27686 | 290,000 compounds, 0.37% hits | AID 1721; note: potency is the fitted concentration of half-maximal effect; % is set by controls: 0 for no effect and ±100 for the full control effect
Target sequence (Q27686 whole entry, looked up): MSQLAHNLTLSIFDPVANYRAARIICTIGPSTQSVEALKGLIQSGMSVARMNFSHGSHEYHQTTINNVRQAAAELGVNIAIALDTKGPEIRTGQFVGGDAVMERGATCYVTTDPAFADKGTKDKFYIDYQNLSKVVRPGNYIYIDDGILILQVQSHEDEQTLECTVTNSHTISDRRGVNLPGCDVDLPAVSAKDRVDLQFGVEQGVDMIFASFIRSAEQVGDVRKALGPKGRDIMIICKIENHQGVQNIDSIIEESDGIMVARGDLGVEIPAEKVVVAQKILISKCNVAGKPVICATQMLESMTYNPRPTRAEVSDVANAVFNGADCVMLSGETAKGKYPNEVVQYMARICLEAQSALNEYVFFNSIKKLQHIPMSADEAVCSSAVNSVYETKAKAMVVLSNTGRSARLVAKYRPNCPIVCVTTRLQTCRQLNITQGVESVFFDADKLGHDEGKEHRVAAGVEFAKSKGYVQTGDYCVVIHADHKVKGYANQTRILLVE
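Purified LmPK (0.1 nM) converted ADP (0.1 mM) to ATP with PEP (0.5 mM) in imidazole buffer pH 7.2 with KCl and MgCl2, 1 h at room temperature. ATP was read by Kinase-Glo luminescence; data normalized to uninhibited and no-enzyme controls.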
Active calls of the source: *; ? = inconclusive; nt = no result given; + = active, no number. This is one part of a sample in which hits are shown more often than they occur. Unless noted, calls come from the whole dose curve; as a rule, active = well fitted curve in the direction sought with a large enough effect; inconclusive = small, poorly fitted or top-dose-only effect, or another doubt; inactive = no such curve, though single readings can be large; an effect the other way counts as inactive or inconclusive.

SMILES	RE007 growth inh	Tb PYK inh	Cycloheximide cs	Shiga toxin inh	FBPA Giardia inh	LmPK inhibitor
CCOC(=O)N1CCc2c(sc3c2c(=O)n(Cc2ccccc2)c(=O)n3CC(=O)Nc2ccc(C)c(C)c2)C1	nt	-5%	nt	nt	nt	nt
CC(O)c1nc2ccccc2n1CC(=O)Nc1ccc2c(c1)OCCO2 (centres undefined)	-10%	1%	27*	27	2%	1%
COc1ccc(Oc2cnn(-c3ccccc3)c(=O)c2Br)cc1	-18%	2%	5	9	3%	1%
Cc1c(Cl)cccc1NC(=O)Cn1cc(C(=O)C2CCCCC2)c2ccccc21	nt	-9%	nt	nt	nt	nt
O=C(/C=C/c1ccccc1)c1ccccn1	35µM*	?	38*	84*	-21%	14µM*
CC(=O)N1CCN(C2=NC(=O)/C(=C\c3cccs3)S2)CC1	9%	2%	5	-7	-3%	-9%
COc1ccccc1N(/N=C1\Sc2ccccc2C1=O)C(C)=O	8%	4%	24*	60*	1%	-3%
O=C(CCNS(=O)(=O)c1ccc2c(c1)CCCC(=O)N2)NCc1ccccc1Cl	nt	8%	nt	nt	nt	nt
COc1ccc(CCNC(=O)CSc2ncc3c(n2)-c2cc(Cl)ccc2N(Cc2ccccc2)S3(=O)=O)cc1OC	nt	-2%	nt	nt	nt	nt
O=C(NC(=S)Nc1ccc(N2CCCCC2)cc1)c1ccc2c(c1)OCCO2	-10%	-3%	58*	98*	-1%	-2%
CCC1C(=O)n2nc(-c3ccccc3)cc2N=C1C (centres undefined)	-2%	1%	40*	+	5%	-12%
Oc1ccc(Cl)cc1-c1cc(-c2ccccc2)n[nH]1	3%	0%	18*	31	-2%	11%
Cc1cccc(Cn2c(=O)n(CCc3ccccc3)c(=O)c3sc4ccccc4c32)c1	nt	0%	nt	nt	nt	nt
Cc1ccc2cc3cc(C(=O)NC4CCCCC4)oc3nc2c1	0%	-3%	17	13	nt	0%
CCOC(=O)c1ccc(N/C=C/C(=O)c2ccco2)cc1	-3%	-11%	40*	66*	3%	14µM*
O=c1[nH]c2ccccc2nc1C(Cl)c1ccccc1 (centres undefined)	nt	nt	12	33	4%	11%
COc1ccc(CCNC(=O)c2ccc3c(c2)OCO3)cc1	11%	4%	27*	62	1%	4%
O=C(N/N=C/c1c(O)n(C2CCCCC2)c(=S)[nH]c1=O)c1ccccc1O	1%	-2%	15	11	?	10%
CCC1CCc2nc3sc(C(=O)Nc4cccc(F)c4)c(N)c3cc2C1 (centres undefined)	nt	-2%	nt	nt	nt	nt
CCOC(=O)c1c(NCc2ccc3c(c2)OCO3)c2ccccc2[nH]c1=O	7%	-1%	19*	10	-8%	-4%
O=C(NN=C1CCCC1)c1ccc(Br)cc1	-23%	2%	-1	-2	-15%	-4%
CCCN1CCC(=O)N(C(CSc2ccc(C)cc2)CC(C)C)CC1 (centres undefined)	nt	nt	42*	77*	-1%	nt
Oc1cccc(-c2nc3ccc4ccccc4c3c3c2CCC3)c1	-15%	1%	59*	127*	-10%	7%
COc1ccc(NC(C)c2ccccc2)cc1 (centres undefined)	-23%	-19%	35*	84*	-19%	1%
COCCCNC(=O)/C=C/c1ccc(Cl)cc1Cl	-22%	0%	17*	54*	-3%	-1%
SMILES	RE007 growth inh	Tb PYK inh	Cycloheximide cs	Shiga toxin inh	FBPA Giardia inh	LmPK inhibitor
COCCn1c(C)cc(C(=O)COC(=O)c2ccc3ncsc3c2)c1C	-20%	?	24*	110*	7%	-1%
Cc1cccc(N2CCN(S(=O)(=O)c3ccc(-c4cc(C(F)(F)F)on4)s3)CC2)c1C	nt	-4%	nt	nt	nt	nt
CC1CCc2c(sc(NC(=O)c3ccccc3)c2C(=O)Nc2ccccc2)C1 (centres undefined)	nt	-19%	nt	nt	nt	nt
Cc1nc2ccc(NC(=O)N(C)c3ccccc3)cc2s1	-2%	-12%	40*	55*	2%	-10%
N#C/C(=C\c1cn(Cc2cccc(F)c2)c2ccccc12)C(=O)NCc1ccco1	16%	-5%	25*	28*	-3%	0%
CCOC(=O)C1(CCc2ccccc2)CCN(C(=O)Cc2nonc2C)CC1	2%	-3%	14*	63*	-2%	-5%
COc1ccc(N/C=C/C(=O)C(C)(C)C)cc1	4%	-2%	31*	93*	-10%	-1%
O=C(Nc1ccc2c(c1)OCO2)c1cccc(S(=O)(=O)N2CCCC2)c1	11%	1%	24*	41*	-11%	-1%
